Experimental findings from publication PMC7862700, “An all-to-all approach to the identification of sequence-specific readers for epigenetic DNA modifications on cytosine” are described below.

Test in all cases: DAPPL (digital affinity profiling via proximity ligation, sequencing); 10 mM Tris-HCl pH 7.5, 50 mM NaCl, 1 mM DTT, 4% glycerol, room temperature, 30 min; GST-TFs on glutathione beads, 16-mer random dsDNA library, 0.1% formaldehyde crosslink after washing; high values mean tight binding
For one assay, the target named is T1, FEV (Homo sapiens, UniProt Q99581 1-238).
T1 sequence: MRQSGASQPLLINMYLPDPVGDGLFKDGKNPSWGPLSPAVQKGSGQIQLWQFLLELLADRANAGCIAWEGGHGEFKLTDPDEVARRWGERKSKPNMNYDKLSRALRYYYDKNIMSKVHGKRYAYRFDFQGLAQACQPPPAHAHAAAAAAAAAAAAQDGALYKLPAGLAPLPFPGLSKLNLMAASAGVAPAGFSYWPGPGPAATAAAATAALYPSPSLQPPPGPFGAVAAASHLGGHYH
Conditions: protein: recombinant; tags: N-terminal GST; dsDNA, one strand shown. The method, boiled down: (§1)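 After expression in yeast as GST fusions, human transcription factors were bound to glutathione beads, DNA-barcoded and mixed with a tag-only sample. The pools were incubated with 200 nmole of a 16-mer random double-stranded DNA library in Tris/NaCl/DTT/glycerol buffer (30 min, room temperature), washed and crosslinked with 0.1% formaldehyde. Proximity ligation with BsaI/T4 ligase ran for 1 h at 37 °C, before PCR amplification and sequencing on an Illumina NextSeq500. Binding signal is a hexamer's read frequency for a factor divided by its frequency for the tag-only sample.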

A further assay concerns the target ETV5 (Homo sapiens, UniProt P41161 1-510). As to conditions: protein: recombinant; tags: N-terminal GST; dsDNA, one strand shown. In short, it runs like this: as §1
The target of the next assay is HSF1 (Homo sapiens, UniProt Q00613 1-529). Conditions: protein: recombinant; tags: N-terminal GST; chain copies: 3; dsDNA, one strand shown. In short, it runs like this: as §1
Sequence of HSF1 (Q00613 whole entry): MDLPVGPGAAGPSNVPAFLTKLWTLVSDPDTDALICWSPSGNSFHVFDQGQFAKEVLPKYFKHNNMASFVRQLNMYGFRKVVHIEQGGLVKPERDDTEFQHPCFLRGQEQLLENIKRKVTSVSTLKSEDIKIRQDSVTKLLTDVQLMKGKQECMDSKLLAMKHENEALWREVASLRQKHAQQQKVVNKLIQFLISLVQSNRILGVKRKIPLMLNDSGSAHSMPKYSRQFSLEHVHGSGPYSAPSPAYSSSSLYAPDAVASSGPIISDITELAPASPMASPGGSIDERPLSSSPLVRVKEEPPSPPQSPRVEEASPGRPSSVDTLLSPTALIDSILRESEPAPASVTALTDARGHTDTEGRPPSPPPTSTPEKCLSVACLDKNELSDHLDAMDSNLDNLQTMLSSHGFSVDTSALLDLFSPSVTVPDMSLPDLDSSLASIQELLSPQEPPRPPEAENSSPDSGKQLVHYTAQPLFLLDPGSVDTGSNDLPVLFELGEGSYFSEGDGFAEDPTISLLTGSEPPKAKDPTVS
A further assay has as its target T2, SPIC (Homo sapiens, UniProt Q8N5J4 1-248).
T2 sequence: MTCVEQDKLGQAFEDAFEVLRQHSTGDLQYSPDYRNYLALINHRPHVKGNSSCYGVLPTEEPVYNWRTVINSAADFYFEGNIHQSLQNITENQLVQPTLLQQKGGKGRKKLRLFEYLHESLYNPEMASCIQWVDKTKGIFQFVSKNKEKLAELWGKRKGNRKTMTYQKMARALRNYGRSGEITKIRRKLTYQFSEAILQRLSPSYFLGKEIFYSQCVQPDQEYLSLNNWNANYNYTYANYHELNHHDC
Conditions: protein: recombinant; tags: N-terminal GST; dsDNA, one strand shown. In short, it runs like this:
as §1

For the next assay, the target named is ELF4 (Homo sapiens, UniProt Q99607 1-663). As to conditions: protein: recombinant; tags: N-terminal GST; dsDNA, one strand shown. The method, boiled down: as §1
Sequence of ELF4 (Q99607 whole entry): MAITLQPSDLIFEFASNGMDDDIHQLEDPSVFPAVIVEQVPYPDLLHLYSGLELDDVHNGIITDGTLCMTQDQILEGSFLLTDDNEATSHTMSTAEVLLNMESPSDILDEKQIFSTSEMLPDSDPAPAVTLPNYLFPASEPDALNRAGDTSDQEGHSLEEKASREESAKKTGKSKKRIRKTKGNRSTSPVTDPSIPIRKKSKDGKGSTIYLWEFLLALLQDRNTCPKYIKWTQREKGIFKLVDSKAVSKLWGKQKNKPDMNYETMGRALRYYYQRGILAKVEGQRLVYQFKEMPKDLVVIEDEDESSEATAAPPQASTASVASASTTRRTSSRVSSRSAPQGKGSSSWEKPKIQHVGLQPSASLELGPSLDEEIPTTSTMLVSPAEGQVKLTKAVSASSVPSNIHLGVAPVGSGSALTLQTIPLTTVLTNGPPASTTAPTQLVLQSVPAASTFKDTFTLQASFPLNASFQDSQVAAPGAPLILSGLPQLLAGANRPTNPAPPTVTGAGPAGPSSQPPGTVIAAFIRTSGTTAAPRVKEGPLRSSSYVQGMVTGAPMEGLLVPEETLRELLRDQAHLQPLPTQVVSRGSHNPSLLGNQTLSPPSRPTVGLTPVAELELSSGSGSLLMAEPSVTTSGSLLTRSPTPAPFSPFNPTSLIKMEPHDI
The target of a further assay is T3, ELK4 (Homo sapiens, UniProt P28324-2 1-405).
T3 sequence: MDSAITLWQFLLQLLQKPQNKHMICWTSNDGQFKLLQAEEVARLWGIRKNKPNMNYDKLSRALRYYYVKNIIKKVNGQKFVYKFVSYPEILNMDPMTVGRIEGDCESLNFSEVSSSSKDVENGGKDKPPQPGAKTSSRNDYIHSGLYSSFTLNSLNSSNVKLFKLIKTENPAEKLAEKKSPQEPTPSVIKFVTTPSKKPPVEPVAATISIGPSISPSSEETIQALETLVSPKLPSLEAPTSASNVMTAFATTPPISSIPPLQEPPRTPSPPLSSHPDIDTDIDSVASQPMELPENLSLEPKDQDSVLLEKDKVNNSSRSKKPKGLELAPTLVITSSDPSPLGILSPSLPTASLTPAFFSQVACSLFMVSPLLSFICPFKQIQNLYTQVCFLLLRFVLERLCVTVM
Conditions: protein: recombinant; tags: N-terminal GST; dsDNA, one strand shown. The method, boiled down: as §1

The target of the next assay is T4, ETV2 (Homo sapiens, UniProt O00321 1-342).
T4 sequence: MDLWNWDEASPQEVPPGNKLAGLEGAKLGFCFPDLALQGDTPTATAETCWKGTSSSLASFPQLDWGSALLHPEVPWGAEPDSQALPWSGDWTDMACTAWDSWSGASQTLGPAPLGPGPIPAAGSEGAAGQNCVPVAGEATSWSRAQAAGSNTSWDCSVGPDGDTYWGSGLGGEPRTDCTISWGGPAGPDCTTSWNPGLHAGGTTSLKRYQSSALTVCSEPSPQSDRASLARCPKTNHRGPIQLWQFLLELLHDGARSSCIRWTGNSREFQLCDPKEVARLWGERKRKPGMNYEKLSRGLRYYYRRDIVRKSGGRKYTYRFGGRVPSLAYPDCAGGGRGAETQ
Conditions: protein: recombinant; tags: N-terminal GST; dsDNA, one strand shown. In short, it runs like this: as §1

Another assay has as its target T5, ELF3 (Homo sapiens, UniProt P78545 1-371).
T5 sequence: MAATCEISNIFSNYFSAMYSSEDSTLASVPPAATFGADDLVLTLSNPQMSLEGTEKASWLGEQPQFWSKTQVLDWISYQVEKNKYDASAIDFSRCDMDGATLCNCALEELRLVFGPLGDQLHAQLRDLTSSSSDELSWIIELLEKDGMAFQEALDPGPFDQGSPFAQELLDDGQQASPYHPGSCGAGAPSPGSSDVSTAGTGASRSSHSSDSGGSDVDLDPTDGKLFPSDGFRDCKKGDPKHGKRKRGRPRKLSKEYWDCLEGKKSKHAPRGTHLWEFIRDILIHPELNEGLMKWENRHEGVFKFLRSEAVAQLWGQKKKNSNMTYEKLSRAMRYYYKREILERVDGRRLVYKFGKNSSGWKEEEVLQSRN
As to conditions: protein: recombinant; tags: N-terminal GST; dsDNA, one strand shown. The method, boiled down: as §1

For another assay, the target named is CRX (Homo sapiens, UniProt O43186 1-299). As to conditions: protein: recombinant; tags: N-terminal GST; dsDNA, one strand shown. The method, boiled down:
as §1

A further assay addresses ETV1 (Homo sapiens, UniProt P50549 1-477). Conditions: protein: recombinant; tags: N-terminal GST; dsDNA, one strand shown. In short, it runs like this: as §1
In the next assay the target is T6, ERF (Homo sapiens, UniProt P50548 1-548).
T6 sequence: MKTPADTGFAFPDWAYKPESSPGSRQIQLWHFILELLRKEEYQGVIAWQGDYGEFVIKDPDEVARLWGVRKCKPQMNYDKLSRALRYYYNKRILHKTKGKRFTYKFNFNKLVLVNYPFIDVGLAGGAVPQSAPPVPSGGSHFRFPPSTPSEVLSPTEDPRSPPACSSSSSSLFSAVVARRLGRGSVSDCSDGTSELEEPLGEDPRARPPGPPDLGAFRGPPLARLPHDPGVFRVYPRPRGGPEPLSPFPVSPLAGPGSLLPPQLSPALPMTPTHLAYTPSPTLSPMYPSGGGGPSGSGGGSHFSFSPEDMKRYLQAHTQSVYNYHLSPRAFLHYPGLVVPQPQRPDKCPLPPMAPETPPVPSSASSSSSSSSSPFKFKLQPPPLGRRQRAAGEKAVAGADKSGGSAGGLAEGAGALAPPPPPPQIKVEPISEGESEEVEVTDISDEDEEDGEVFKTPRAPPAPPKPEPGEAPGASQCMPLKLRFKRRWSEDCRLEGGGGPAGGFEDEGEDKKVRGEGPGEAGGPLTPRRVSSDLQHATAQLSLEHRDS
As to conditions: protein: recombinant; tags: N-terminal GST; dsDNA, one strand shown. In short, it runs like this: as §1

For the next assay, the target named is T7, ETV3L (Homo sapiens, UniProt Q6ZN32 1-361).
T7 sequence: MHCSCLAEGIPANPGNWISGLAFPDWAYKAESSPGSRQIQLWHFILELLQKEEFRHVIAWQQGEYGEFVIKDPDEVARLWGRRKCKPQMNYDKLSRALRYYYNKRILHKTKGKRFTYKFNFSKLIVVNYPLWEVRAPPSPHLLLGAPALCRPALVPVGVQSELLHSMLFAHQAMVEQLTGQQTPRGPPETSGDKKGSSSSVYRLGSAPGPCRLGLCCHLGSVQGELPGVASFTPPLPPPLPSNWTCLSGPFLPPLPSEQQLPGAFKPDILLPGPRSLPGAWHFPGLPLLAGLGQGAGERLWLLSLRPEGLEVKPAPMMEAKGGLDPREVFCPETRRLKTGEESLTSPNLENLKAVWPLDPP
As to conditions: protein: recombinant; tags: N-terminal GST; dsDNA, one strand shown. The method, boiled down:
as §1

For the next assay, the target named is T8, ETS2 (Homo sapiens, UniProt P15036 1-469).
T8 sequence: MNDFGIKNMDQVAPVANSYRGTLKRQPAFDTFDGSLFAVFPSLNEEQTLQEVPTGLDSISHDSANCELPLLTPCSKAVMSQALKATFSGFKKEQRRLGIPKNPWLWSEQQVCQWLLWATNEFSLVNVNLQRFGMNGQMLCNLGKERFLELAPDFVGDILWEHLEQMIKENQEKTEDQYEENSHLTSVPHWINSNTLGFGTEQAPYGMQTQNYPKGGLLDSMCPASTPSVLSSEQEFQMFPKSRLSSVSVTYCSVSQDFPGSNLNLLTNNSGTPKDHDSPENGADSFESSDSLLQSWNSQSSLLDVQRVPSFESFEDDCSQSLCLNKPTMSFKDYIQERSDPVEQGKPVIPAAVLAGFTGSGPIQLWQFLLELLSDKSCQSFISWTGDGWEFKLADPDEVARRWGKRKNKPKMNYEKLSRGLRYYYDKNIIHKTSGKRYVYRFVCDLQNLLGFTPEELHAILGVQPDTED
As to conditions: protein: recombinant; tags: N-terminal GST; dsDNA, one strand shown. The method, boiled down: as §1

Another assay concerns the target T9, SPDEF (Homo sapiens, UniProt O95238 1-335).
T9 sequence: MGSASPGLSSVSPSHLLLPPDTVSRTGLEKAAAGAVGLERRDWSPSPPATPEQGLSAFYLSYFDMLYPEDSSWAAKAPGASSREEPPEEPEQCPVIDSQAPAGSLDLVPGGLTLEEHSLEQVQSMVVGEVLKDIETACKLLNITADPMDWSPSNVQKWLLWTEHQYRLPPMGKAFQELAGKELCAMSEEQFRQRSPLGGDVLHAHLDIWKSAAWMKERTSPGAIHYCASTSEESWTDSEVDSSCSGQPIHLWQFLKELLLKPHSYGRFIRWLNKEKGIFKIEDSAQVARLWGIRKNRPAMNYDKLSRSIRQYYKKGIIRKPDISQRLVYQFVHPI
As to conditions: protein: recombinant; tags: N-terminal GST; dsDNA, one strand shown. In short, it runs like this:
as §1

Another assay has as its target T10, ETV7 (Homo sapiens, UniProt Q9Y603 1-341).
T10 sequence: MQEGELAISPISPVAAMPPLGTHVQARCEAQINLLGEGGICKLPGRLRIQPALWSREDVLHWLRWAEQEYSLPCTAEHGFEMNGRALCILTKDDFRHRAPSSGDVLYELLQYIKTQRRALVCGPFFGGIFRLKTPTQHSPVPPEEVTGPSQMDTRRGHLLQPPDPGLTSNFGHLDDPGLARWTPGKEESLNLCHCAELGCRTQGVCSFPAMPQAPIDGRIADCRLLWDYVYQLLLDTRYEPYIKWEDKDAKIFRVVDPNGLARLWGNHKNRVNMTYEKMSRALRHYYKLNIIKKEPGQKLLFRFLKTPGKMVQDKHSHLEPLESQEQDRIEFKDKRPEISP
As to conditions: protein: recombinant; tags: N-terminal GST; dsDNA, one strand shown. In short, it runs like this: as §1

For a further assay, the target named is T11, ELF5 (Homo sapiens, UniProt Q9UKW6-2 1-255).
T11 sequence: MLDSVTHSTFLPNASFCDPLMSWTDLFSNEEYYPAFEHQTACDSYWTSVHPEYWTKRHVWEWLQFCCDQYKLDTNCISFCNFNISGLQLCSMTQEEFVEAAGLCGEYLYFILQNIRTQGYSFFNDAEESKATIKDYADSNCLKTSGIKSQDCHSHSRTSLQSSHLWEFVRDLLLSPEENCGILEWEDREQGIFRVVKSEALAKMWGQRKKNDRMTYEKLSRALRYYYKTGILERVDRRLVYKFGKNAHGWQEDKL
As to conditions: protein: recombinant; tags: N-terminal GST; dsDNA, one strand shown. In short, it runs like this:
as §1

In another assay the target is T12, ETV3 (Homo sapiens, UniProt P41162-2 1-143).
T12 sequence: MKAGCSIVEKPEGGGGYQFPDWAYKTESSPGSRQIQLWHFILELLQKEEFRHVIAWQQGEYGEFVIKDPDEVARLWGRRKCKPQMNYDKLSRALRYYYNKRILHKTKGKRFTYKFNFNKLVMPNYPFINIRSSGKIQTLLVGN
As to conditions: protein: recombinant; tags: N-terminal GST; dsDNA, one strand shown. The method, boiled down:
as §1

Another assay has as its target ETV6 (Homo sapiens, UniProt P41212 1-452). Conditions: protein: recombinant; tags: N-terminal GST; dsDNA, one strand shown. The method, boiled down: as §1

Sequence of CRX (O43186 whole entry): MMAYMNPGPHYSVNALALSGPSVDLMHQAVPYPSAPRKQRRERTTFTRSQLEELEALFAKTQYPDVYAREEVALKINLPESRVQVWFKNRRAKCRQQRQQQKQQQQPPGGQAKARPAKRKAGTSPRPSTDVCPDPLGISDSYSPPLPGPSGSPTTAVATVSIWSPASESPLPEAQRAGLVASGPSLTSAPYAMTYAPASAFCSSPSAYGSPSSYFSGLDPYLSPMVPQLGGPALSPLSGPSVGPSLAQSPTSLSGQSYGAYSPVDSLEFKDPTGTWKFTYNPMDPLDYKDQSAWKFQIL
Sequence of ETV6 (P41212 whole entry): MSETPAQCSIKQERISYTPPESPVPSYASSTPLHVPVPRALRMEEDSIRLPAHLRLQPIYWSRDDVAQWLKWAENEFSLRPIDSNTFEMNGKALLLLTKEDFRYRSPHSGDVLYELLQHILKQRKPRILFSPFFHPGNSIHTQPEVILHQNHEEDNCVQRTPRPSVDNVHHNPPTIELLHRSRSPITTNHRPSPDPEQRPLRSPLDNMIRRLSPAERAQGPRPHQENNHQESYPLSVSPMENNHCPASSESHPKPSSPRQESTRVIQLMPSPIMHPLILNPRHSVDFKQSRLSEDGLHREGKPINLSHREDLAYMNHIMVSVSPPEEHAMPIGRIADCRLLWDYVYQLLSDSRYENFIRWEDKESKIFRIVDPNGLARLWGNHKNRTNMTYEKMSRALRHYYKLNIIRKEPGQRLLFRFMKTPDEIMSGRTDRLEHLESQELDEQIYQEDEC
Sequence of ETV5 (P41161 whole entry): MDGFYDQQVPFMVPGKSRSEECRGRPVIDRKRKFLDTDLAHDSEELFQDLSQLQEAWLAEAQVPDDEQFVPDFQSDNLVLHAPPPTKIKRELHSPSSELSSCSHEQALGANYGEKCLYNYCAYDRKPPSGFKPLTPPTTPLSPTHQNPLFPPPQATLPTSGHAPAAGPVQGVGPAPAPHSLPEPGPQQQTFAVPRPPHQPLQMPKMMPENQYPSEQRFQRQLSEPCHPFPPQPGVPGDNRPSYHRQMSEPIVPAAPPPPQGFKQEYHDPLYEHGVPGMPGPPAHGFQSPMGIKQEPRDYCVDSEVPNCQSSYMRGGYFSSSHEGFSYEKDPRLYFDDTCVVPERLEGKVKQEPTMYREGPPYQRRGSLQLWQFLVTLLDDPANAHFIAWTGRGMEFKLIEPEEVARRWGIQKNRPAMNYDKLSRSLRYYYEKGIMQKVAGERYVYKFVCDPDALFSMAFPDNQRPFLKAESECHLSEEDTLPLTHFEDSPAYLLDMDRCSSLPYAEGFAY
Sequence of ETV1 (P50549 whole entry): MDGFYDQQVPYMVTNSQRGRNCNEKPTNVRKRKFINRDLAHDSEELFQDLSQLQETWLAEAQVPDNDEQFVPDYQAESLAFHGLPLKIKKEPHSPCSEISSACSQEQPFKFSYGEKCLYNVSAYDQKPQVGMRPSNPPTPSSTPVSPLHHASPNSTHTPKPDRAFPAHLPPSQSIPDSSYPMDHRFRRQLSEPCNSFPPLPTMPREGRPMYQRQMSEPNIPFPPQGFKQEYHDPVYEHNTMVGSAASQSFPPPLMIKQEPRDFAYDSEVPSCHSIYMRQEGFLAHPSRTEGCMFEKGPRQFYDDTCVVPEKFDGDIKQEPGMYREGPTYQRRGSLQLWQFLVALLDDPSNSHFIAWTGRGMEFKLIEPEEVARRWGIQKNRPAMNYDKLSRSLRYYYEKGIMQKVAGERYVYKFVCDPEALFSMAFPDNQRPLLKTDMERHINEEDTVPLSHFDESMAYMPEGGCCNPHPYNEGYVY

For the sequence TCTTGA, the binding signal in the assay with FEV was 1.3 fold enrichment (6-mer frequency, TF over GST control); with ETV5, 1.14 fold enrichment (6-mer frequency, TF over GST control); in the assay with HSF1, 1.61 fold enrichment (6-mer frequency, TF over GST control); in the assay with SPIC, 1.21 fold enrichment (6-mer frequency, TF over GST control); with ELF4 it was 1.33 fold enrichment (6-mer frequency, TF over GST control); in the assay with ELK4, 1.4 fold enrichment (6-mer frequency, TF over GST control). In addition, the binding signal with ETV2 was 1.2 fold enrichment (6-mer frequency, TF over GST control); with ELF3, 1.19 fold enrichment (6-mer frequency, TF over GST control); with CRX it was 1.44 fold enrichment (6-mer frequency, TF over GST control); with ETV1 it was 1.17 fold enrichment (6-mer frequency, TF over GST control); with ERF it was 1.49 fold enrichment (6-mer frequency, TF over GST control); with ETV3L it was 1.32 fold enrichment (6-mer frequency, TF over GST control). The binding signal was 1.28 fold enrichment (6-mer frequency, TF over GST control) in the assay with ETS2; 1.25 fold enrichment (6-mer frequency, TF over GST control) in the assay with SPDEF; 1.22 fold enrichment (6-mer frequency, TF over GST control) with ETV7; 1.3 fold enrichment (6-mer frequency, TF over GST control) with ELF5; 1.18 fold enrichment (6-mer frequency, TF over GST control) in the assay with ETV3; 1.24 fold enrichment (6-mer frequency, TF over GST control) in the assay with ETV6.
